Assay results reported in PubChem BioAssay.
For part of these data: Measured potencies and affinities stand elsewhere. Calls of active or inactive are those of the source.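 How the source made its calls, unless noted: active means compound raising the membrane signal above positive-control mean plus 3 SD in both repeats, and a primary screen hit; inactive means the rest.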

What was measured:
[1] = tested on: TRPC4 beta (transient receptor potential cation channel C4), mouse; test: activators of mouse TRPC4 channel, confirmation, cell-based, Fluo4 calcium, HEK293 TRPC4beta/mu-opioid, duplicates, 10 µM (AID 2426;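 active means fluorescence ratio normalized to control raised more than 50% in primary screen plus both repeat runs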); conditions: Fluo4 calcium fluorescence, at 10 µM; stronger effect = higher value
[2] = tested on: transient receptor potential cation channel C4 beta (TRPC4), mouse; test: activators of mouse TRPC4 channel, confirmation, cell-based, second round, Fluo4, HEK293 TRPC4beta/mu-opioid, 1 µM (AID 2461;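 active means primary screen active and over 50% activation in each of two duplicate runs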); conditions: Fluo4 calcium fluorescence, at 1 µM; stronger effect = higher value
[3] = tested on: TRPC4 (transient receptor potential cation channel C4 beta), mouse; test: positive allosteric modulators of mouse TRPC4, confirmation, cell-based, second round, Fluo-4, HEK293 TRPC4beta/mu-opioid, 1 µM (AID 2554;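 active means primary screen hit whose fluorescence ratio, in both repeats, exceeds the weak agonist control mean by 3 SD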); conditions: DAMGO EC20, Fluo-4 calcium flux, at 1 µM; stronger effect = higher value
[4] = tested on: TRPC4 beta (transient receptor potential cation channel C4), mouse; test: positive allosteric modulators of mouse TRPC4, confirmation, cell-based, Fluo-4, HEK293 TRPC4beta/mu-opioid (AID 2555;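 active means primary screen hit whose calcium fluorescence ratio, in both repeats, exceeds the weak agonist control mean by 3 SD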); conditions: DAMGO EC20, Fluo-4 calcium flux, at 10 µM; stronger effect = higher value
[5] = molecular target: Short transient receptor potential channel 4 (Mus musculus) (UniProt Q9QUQ5); test: inhibitors of mouse TRPC4 channel, confirmation, cell-based, Fluo4, HEK293 TRPC4beta/mu-opioid (AID 2636;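 active means calcium signal cut by more than 3 SD below the full-agonist control yet still positive, in both repeats and the earlier primary screen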); conditions: DAMGO, Fluo4 calcium flux, at 10 µM; stronger effect = higher value
[6] = molecular target: Short transient receptor potential channel 4 (Mus musculus) (UniProt Q9QUQ5); test: inhibitors of mouse TRPC4 channel, confirmation, cell-based, second round, Fluo4, HEK293 TRPC4beta/mu-opioid, 1 µM (AID 2637;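 active means calcium signal ratio cut to more than 3 SD under the fully stimulated control mean yet still positive, in both repeats and the primary screen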); conditions: Fluo4 calcium flux, DAMGO, at 1 µM; stronger effect = higher value
[7] = molecular target: Short transient receptor potential channel 4 (Mus musculus) (UniProt Q9QUQ5); test: mouse TRPC4 channel activators, dose response, cell-based, HEK293 TRPC4/mu-opioid, Fluo-4 calcium (AID 434937;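 active means primary screen activator hit with a dose response curve and TRPC4 channel activation at any tested dose; inactive means no activation, no dose response, or not a primary hit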)
[8] = molecular target: Short transient receptor potential channel 4 (Mus musculus) (UniProt Q9QUQ5); test: TRPC4 positive allosteric modulators, dose response, cell-based, HEK293 TRPC4/mu-opioid, Fluo-4 calcium, EC20 DAMGO (AID 434941;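 active means earlier screen potentiator hit that boosts the TRPC4 ion channel at some dose, with a dose response; inactive means no potentiation, no dose response, or not a prior hit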;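 further: calcium entry triggered by an EC20 dose of DAMGO at the co-expressed mu-opioid receptor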)
[9] = molecular target: Short transient receptor potential channel 4 (Mus musculus) (UniProt Q9QUQ5); test: mouse TRPC4 channel inhibitors, dose response, cell-based, HEK293 TRPC4/mu-opioid, Fluo-4 calcium (AID 434942;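 active means primary screen inhibitor hit that blocks the TRPC4 channel at some tested dose, yielding a dose curve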)
[10] = molecular target: Short transient receptor potential channel 6 (Mus musculus) (UniProt Q61143); test: inhibition of mouse TRPC6 channel, confirmation, selectivity assay for TRPC4 inhibitor project, cell-based, HEK293, membrane potential dye, duplicate (AID 434948;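 active means active in primary screen and both duplicates, each dropping signal beyond three positive-control SD with fluorescence still positive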); conditions: HEK293 TRPC6, membrane potential dye fluorescence, at 10 µM, stimulated with maximal-effect acetylcholine; stronger effect = higher value
[11] = molecular target: Short transient receptor potential channel 6 (Mus musculus) (UniProt Q61143); test: activation of mouse TRPC6 channel, confirmation, selectivity assay for TRPC4 activator project, cell-based, HEK293, membrane potential dye, duplicate (AID 434950;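 active means membrane potential signal rise above negative control mean plus 3 SD in both duplicates, also active in the earlier TRPC4 screen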); conditions: HEK293 TRPC6, membrane potential fluorescence, at 10 µM; stronger effect = higher value
[12] = molecular target: Short transient receptor potential channel 6 (Mus musculus) (UniProt Q61143); test: TRPC6 potentiation by TRPC4 potentiator hits, confirmation, selectivity assay for TRPC4 potentiator project, HEK293 cells, membrane potential dye, duplicate (AID 434952); conditions: HEK293 TRPC6, membrane potential dye fluorescence, at 10 µM, maximal acetylcholine added after compound; stronger effect = higher value
[13] = molecular target: Short transient receptor potential channel 4 (Mus musculus) (UniProt Q9QUQ5); test: calcium flux activators in TRPC4/5HT1a cells, counter-screen for TRPC4 activator project, cell-based, second counter screen, HEK293 TRPC4/5HT1a, Fluo-4 (AID 434977;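 active means calcium signal rise above buffer-control mean plus 5 SD in both duplicates, and also a hit in the primary screen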); conditions: Fluo-4 calcium flux, at 10 µM; stronger effect = higher value
[14] = calcium flux inhibitors in TRPC4/5HT1a cells, confirmation, counter-screen for TRPC4 inhibitor project, cell-based, second counter screen, HEK293 TRPC4/5HT1a, Fluo-4 (AID 434978;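 active means primary screen active whose calcium signal fell more than 3 SD beyond the full-serotonin control mean in both duplicate plates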;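 on outcome: serotonin given first at submaximal then at maximal dose after compound preincubation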); conditions: Fluo-4 calcium flux, at 10 µM, serotonin added to trigger calcium flux; stronger effect = higher value
[15] = tested on: TRPC4 (mouse), co-expressed with 5HT1a in HEK293; test: calcium flux potentiators in TRPC4/5HT1a cells, confirmation, counter-screen for TRPC4 potentiator project, cell-based, second counter screen, HEK293 TRPC4/5HT1a, Fluo-4 (AID 434979;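 active means signal rise over 3 SD above mean of control wells given weak agonist, in both repeats and first screen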); conditions: Fluo-4 calcium flux, at 10 µM, serotonin added at its EC20 dose; stronger effect = higher value
[16] = calcium flux activation in mu-opioid HEK293 cells, confirmation, counter-screen for TRPC4 activator project, cell-based, HEK293 mu-opioid receptor line (AID 449723;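 active means hit in primary screen, with calcium signal over 5 SD above buffer well mean in both duplicates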;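 further: counter screen cells carry the mu-opioid receptor alone and lack TRPC4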); conditions: Fluo-4 calcium fluorescence, at 10 µM; stronger effect = higher value
[17] = calcium flux enhancement in mu-opioid HEK293 cells, confirmation, counter-screen for TRPC4 allosteric potentiator project, cell-based, HEK293 mu-opioid receptor line (AID 449724;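 active means calcium signal rise more than 3 SD above the low-dose agonist control mean, in both duplicate plates and the primary screen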); conditions: Fluo-4 calcium flux, at 10 µM, compound added before EC20 DAMGO stimulus; stronger effect = higher value

Chain of Short transient receptor potential channel 4 (Mus musculus) (Q9QUQ5 whole entry, looked up): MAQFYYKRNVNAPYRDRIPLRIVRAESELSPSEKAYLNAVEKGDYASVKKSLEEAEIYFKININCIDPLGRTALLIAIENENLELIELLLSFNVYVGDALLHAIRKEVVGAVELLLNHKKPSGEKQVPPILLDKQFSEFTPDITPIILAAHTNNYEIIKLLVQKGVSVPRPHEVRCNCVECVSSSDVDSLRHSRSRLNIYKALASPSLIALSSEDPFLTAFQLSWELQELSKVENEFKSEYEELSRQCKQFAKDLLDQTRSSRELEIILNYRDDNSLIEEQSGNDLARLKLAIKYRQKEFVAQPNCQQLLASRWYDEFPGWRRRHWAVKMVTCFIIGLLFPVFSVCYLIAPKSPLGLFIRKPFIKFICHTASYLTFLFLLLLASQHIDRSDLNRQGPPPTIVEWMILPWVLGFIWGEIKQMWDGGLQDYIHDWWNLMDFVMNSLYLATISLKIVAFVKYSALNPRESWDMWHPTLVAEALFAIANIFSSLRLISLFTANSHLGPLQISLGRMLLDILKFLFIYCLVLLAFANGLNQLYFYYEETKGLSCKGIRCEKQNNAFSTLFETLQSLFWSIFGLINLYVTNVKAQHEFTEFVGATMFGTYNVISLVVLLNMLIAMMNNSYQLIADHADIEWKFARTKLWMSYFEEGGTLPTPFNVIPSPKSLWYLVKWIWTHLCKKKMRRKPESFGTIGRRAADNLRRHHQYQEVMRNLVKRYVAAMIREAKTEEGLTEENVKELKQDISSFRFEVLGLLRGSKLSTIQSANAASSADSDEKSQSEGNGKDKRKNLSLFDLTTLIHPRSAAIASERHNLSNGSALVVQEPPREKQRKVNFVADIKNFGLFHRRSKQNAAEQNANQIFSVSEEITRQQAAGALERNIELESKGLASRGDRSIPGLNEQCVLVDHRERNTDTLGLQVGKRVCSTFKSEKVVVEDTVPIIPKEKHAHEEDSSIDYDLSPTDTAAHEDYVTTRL
Chain of Short transient receptor potential channel 6 (Mus musculus) (Q61143 whole entry, looked up): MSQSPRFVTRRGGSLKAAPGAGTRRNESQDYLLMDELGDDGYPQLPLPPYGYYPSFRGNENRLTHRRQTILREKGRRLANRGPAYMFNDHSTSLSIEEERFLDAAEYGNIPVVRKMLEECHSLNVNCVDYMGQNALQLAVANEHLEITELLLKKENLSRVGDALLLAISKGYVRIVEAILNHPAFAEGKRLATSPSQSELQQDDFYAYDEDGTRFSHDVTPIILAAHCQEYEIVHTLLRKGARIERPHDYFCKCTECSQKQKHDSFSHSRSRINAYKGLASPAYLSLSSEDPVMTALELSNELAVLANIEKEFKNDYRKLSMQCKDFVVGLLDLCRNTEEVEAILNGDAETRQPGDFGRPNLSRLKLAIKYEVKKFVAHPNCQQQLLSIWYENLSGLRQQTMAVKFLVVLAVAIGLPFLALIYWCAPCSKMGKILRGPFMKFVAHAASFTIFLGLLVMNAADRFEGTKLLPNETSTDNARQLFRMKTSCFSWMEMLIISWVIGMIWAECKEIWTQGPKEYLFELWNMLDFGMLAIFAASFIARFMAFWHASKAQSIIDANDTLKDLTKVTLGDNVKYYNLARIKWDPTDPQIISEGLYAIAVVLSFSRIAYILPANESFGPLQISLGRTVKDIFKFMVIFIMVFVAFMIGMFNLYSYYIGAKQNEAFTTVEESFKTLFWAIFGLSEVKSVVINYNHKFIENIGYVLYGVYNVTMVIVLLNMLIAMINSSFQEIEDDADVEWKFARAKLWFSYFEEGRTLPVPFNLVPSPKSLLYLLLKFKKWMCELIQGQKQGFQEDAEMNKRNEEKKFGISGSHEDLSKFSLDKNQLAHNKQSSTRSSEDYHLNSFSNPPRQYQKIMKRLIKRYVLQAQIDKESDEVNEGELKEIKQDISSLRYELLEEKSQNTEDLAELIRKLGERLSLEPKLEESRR

CCOC(=O)C1=C(NC(=S)NC(=O)c2ccccc2)c2ccccc2CC1(C)C
active: potentiation [4] 12% | potentiation [15] 27.1%
inactive: outcome [1] | outcome [2] | outcome [3] | outcome [5] | outcome [6] | outcome [7] | outcome [8] | outcome [9] | outcome [10] | outcome [11] | outcome [12] | outcome [13] | outcome [14] | outcome [16] | outcome [17]

Cc1ccc(NS(=O)(=O)c2cc(C(=O)N3CCc4ccccc4C3)ccc2Cl)cc1
inactive: outcome [1] | outcome [2] | outcome [3] | outcome [4] | outcome [5] | outcome [6] | outcome [7] | outcome [8] | outcome [9] | outcome [10] | outcome [11] | outcome [12] | outcome [13] | outcome [14] | outcome [16] | outcome [17]
active: potentiation [15] 9.01%

COc1cc(CN2CCC(CO)(CCOc3ccccc3)CC2)cc(OC)c1
active: inhibition [5] 87% | inhibition [14] 43.6%
inactive: outcome [1] | outcome [2] | outcome [3] | outcome [4] | outcome [6] | outcome [7] | outcome [8] | outcome [9] | outcome [10] | outcome [11] | outcome [12] | outcome [13] | outcome [15] | outcome [16] | outcome [17]

CC(=O)Nc1ccc(S(=O)(=O)N2CCN(CCCOc3cc(C)ccc3C)CC2)cc1
active: potentiation [4] 24%
inactive: outcome [1] | outcome [2] | outcome [3] | outcome [5] | outcome [6] | outcome [7] | outcome [8] | outcome [9] | outcome [10] | outcome [11] | outcome [12] | outcome [13] | outcome [14] | outcome [15] | outcome [16] | outcome [17]

CC1CC(C)CN(CCCNC(=O)C2CCCN(c3ncnc4c3nc3n4CCCCC3)C2)C1 (stereo not given)
inactive: outcome [1] | outcome [2] | outcome [4] | outcome [5] | outcome [6] | outcome [7] | outcome [8] | outcome [9] | outcome [10] | outcome [11] | outcome [12] | outcome [13] | outcome [14] | outcome [16] | outcome [17]
active: potentiation [3] 18% | potentiation [15] 17.1%

CC(CCc1ccc(O)cc1)N(C)CCc1ccccc1 (stereo not given)
inactive: outcome [1] | outcome [2] | outcome [3] | outcome [4] | outcome [5] | outcome [6] | outcome [7] | outcome [8] | outcome [9] | outcome [10] | outcome [11] | outcome [12] | outcome [13] | outcome [14] | outcome [15] | outcome [16] | outcome [17]

Cc1cccc(OCCn2c(=O)sc3ccccc32)c1
inactive: outcome [1] | outcome [2] | outcome [3] | outcome [4] | outcome [5] | outcome [6] | outcome [7] | outcome [8] | outcome [9] | outcome [10] | outcome [11] | outcome [12] | outcome [13] | outcome [14] | outcome [15] | outcome [16] | outcome [17]

CCOC(=O)c1c(NC(=O)COC(=O)CCOc2ccc(OCC)cc2)sc(C(=O)N(C)C)c1C
active: potentiation [3] 22% | potentiation [4] 32% | potentiation [15] 81.1%
inactive: outcome [1] | outcome [2] | outcome [5] | outcome [6] | outcome [7] | outcome [8] | outcome [9] | outcome [10] | outcome [11] | outcome [12] | outcome [13] | outcome [14] | outcome [16] | outcome [17]

Cc1ccccc1-c1n[nH]c(=S)n1Cc1ccccc1
inactive: outcome [1] | outcome [2] | outcome [3] | outcome [4] | outcome [5] | outcome [6] | outcome [7] | outcome [8] | outcome [9] | outcome [10] | outcome [11] | outcome [12] | outcome [13] | outcome [14] | outcome [15] | outcome [16] | outcome [17]

O=C(CC1C(=O)NCCN1C(=O)Nc1ccccc1)Nc1cc(Cl)cc(Cl)c1 (stereo not given)
active: potentiation [4] 15% | potentiation [15] 21.1%
inactive: outcome [1] | outcome [2] | outcome [3] | outcome [5] | outcome [6] | outcome [7] | outcome [8] | outcome [9] | outcome [10] | outcome [11] | outcome [12] | outcome [13] | outcome [14] | outcome [16] | outcome [17]

CN1CCN(NC(=O)Nc2cc(Cl)cc(Cl)c2)CC1
inactive: outcome [1] | outcome [2] | outcome [3] | outcome [5] | outcome [6] | outcome [7] | outcome [8] | outcome [9] | outcome [10] | outcome [11] | outcome [12] | outcome [13] | outcome [14] | outcome [15] | outcome [16] | outcome [17]
active: potentiation [4] 29%

CC(C)(C)NC(=S)N/N=C\c1ccc(-c2ccc([N+](=O)[O-])cc2)o1
active: potentiation, percent of control [12] 142% | potentiation [15] 15.4%
inactive: outcome [1] | outcome [2] | outcome [3] | outcome [4] | outcome [5] | outcome [6] | outcome [7] | outcome [8] | outcome [9] | outcome [10] | outcome [11] | outcome [13] | outcome [14] | outcome [16] | outcome [17]

CCN1CCN(c2nc(N)c([N+](=O)[O-])c(Nc3ccc(C)cc3)n2)CC1
active: potentiation [3] 22% | potentiation [4] 13% | potentiation [15] 24.9%
inactive: outcome [1] | outcome [2] | outcome [5] | outcome [6] | outcome [7] | outcome [8] | outcome [9] | outcome [10] | outcome [11] | outcome [12] | outcome [13] | outcome [14] | outcome [16] | outcome [17]

CCOC(=O)c1c(-c2ccc(OC)cc2)oc2ccc(O)cc12
inactive: outcome [1] | outcome [2] | outcome [3] | outcome [4] | outcome [5] | outcome [6] | outcome [7] | outcome [8] | outcome [9] | outcome [10] | outcome [11] | outcome [12] | outcome [13] | outcome [14] | outcome [15] | outcome [16] | outcome [17]

O=C(NCc1ccccc1Cl)/C(=C\c1cccnc1)NC(=O)c1ccccc1
inactive: outcome [1] | outcome [2] | outcome [3] | outcome [4] | outcome [5] | outcome [6] | outcome [7] | outcome [8] | outcome [9] | outcome [10] | outcome [11] | outcome [12] | outcome [13] | outcome [14] | outcome [15] | outcome [16] | outcome [17]
